About 83,000 compounds went through this panel and 20% of them were active in at least one assay; those are over-represented in the sample as a whole.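 Step 1: grow cells in 96-well plates. Step 2: add test compound at a single concentration. Step 3: incubate 48 h. Step 4: record percent growth.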 Values without a mark were called inactive. Active and inactive are the calls of the source. Rule for the calls: active = growth percent below 10; inactive = the rest.
Experiments:
Experiment in all cases: NCI-60 one-dose screen, 48 h (100 = growth as untreated, 0 = no growth, -100 = all killed)
Conditions in all cases: 10 µM
NCI-H23 lung = tested on: NCI-H23 lung
NCI-H226 lung = tested on: NCI-H226 lung
HOP-62 NSCLC = tested on: HOP-62 NSCLC
NCI-H460 lung = tested on: NCI-H460 lung
HOP-92 NSCLC = tested on: HOP-92 NSCLC
NCI-H522 lung = tested on: NCI-H522 lung
A549/ATCC NSCLC = tested on: A549/ATCC NSCLC
786-0 renal = tested on: 786-0 renal
COLO 205 colon = tested on: COLO 205 colon
DU-145 prostate = tested on: DU-145 prostate
K-562 leukemia = tested on: K-562 leukemia
MALME-3M melanoma = tested on: MALME-3M melanoma
MDA-MB-231 breast = tested on: MDA-MB-231 breast
RXF 393 renal = tested on: RXF 393 renal
SF-268 CNS = tested on: SF-268 CNS
SF-295 CNS = tested on: SF-295 CNS
SF-539 CNS = tested on: SF-539 CNS
UACC-257 melanoma = tested on: UACC-257 melanoma
M14 melanoma = tested on: M14 melanoma

SMILES	growth (NCI-H23 lung)	growth (NCI-H226 lung)	growth (HOP-62 NSCLC)	growth (NCI-H460 lung)	growth (HOP-92 NSCLC)	growth (NCI-H522 lung)	growth (A549/ATCC NSCLC)	growth (786-0 renal)	growth (COLO 205 colon)	growth (DU-145 prostate)	growth (K-562 leukemia)	growth (MALME-3M melanoma)	growth (MDA-MB-231 breast)	growth (RXF 393 renal)	growth (SF-268 CNS)	growth (SF-295 CNS)	growth (SF-539 CNS)	growth (UACC-257 melanoma)	growth (M14 melanoma)
CC(C)N(CCOc1ccc(-c2nc3sccn3c2-c2ccnc(S(C)(=O)=O)n2)cc1)C(C)C	90.3%	87.7%	85.2%	102%	29.6%	-26.9% (active)	105%	77.6%	86.8%	99.9%	62.9%	102%	75.4%	93.2%	96.3%	108%	95.4%	78.4%	112%
Clc1nc2ccc(Br)cc2cc1-c1nc2ccccc2[nH]1	90.6%	98.5%	81.3%	73.2%	71.3%	53.1%	17.2%	91%	107%	99.4%	86.1%	97.2%	64.6%	10.6%	59.3%	86.7%	107%	102%	105%
COc1ccc(C2=Cn3c(CCC(=O)c4nc5ccccc5[nH]4)nnc3SC2)cc1	94.5%	89.3%	93.7%	101%	77.5%	98.6%	106%	104%	123%	97.7%	3.14% (active)	102%	92.2%	112%	107%	83.7%	92%	107%	111%
O=C(CCCSc1nc(-c2ccccc2)cc(-c2ccc(Cl)cc2)n1)NO	9.38% (active)	10.6%	12.5%	-9.81% (active)	32.9%	7.31% (active)	5.6% (active)	9.83% (active)	10.1%	14.2%	8.59% (active)	4.49% (active)	17.7%	-19.2% (active)	14.3%	4.46% (active)	-27.2% (active)	8.34% (active)	5.54% (active)
N#CCc1csc(Cc2ccccc2)n1	97.2%	101%	104%	102%	117%	88.9%	95.1%	108%	117%	108%	103%	101%	114%	119%	100%	106%	104%	94.5%	101%
C=CCn1c(SCC(=O)Nc2ccc(C(=O)/C=C/c3ccc(Cl)cc3)cc2)nnc1-c1cc(-c2ccccc2)nc2ccccc12	66.3%	73.6%	86.1%	98.6%	91.5%	60.5%	89.7%	86.7%	99.5%	95.6%	27.6%	87.1%	58.3%	63.9%	76%	102%	69.8%	93.4%	76.3%
COc1ccc2cc(-c3nc4ccccc4s3)c(Cl)nc2c1OC	84.4%	93.9%	90.7%	98.4%	85.3%	101%	110%	119%	98%	113%	92.3%	109%	87.3%	104%	93.3%	108%	99%	109%	102%
N#Cc1ccc(C(=O)CSc2nccc(Nc3ccc(C(=O)O)cc3)n2)cc1	100%	101%	108%	104%	104%	94.4%	102%	104%	110%	110%	106%	106%	107%	97.4%	102%	97.4%	97.9%	110%	110%
O=[N+]([O-])c1ccc2ncccc2c1Cl	86.7%	109%	44.5%	93.1%	99%	41.3%	99.9%	63.5%	-69.2% (active)	-26% (active)	12.1%	69%	21.2%	91.2%	38.9%	-0.464% (active)	12.9%	62.2%	49.5%
COC1OC(COS(=O)OC)C(O)C(O)C1OS(=O)OC (centres undefined)	101%	95.7%	104%	101%	108%	98.5%	103%	106%	110%	99.5%	102%	97.1%	103%	111%	103%	103%	98.3%	99.5%	96.6%
CCOC(=O)c1cc(C(=O)c2cc(OC)cc(OC)c2)n2ncc3ccccc3c12	41.9%	59.1%	42.6%	7.07% (active)	32.4%	2.64% (active)	17.9%	5.34% (active)	19.1%	46.4%	5.75% (active)	41.9%	42.9%	29.1%	46.9%	8.71% (active)	11.5%	49%	15.7%
COc1cc2c(Nc3ccc(S(N)(=O)=O)cc3)ncnc2c(OC)c1OC	96.7%	84.9%	92.3%	105%	85.9%	89.4%	102%	121%	89.2%	107%	97.8%	95%	94.9%	109%	90.2%	105%	99.3%	94.9%	124%
C1CN(CC2CCC(CN3CCOCC3)O2)CCO1 (centres undefined)	98.6%	107%	95.1%	110%	120%	66.2%	96.9%	99.7%	60.8%	111%	63.1%	-4.36% (active)	118%	112%	104%	99.7%	98%	103%	95.9%
NS(=O)(=O)Oc1ccc(NC(=O)C2CCCCCC2)cc1	97.4%	100%	99.3%	106%	98.9%	95.6%	96%	107%	112%	117%	96.1%	102%	103%	116%	98.5%	99%	98.3%	100%	108%
Cc1c(Cl)cccc1NC(=O)CCCl	105%	95.3%	86.9%	102%	103%	91%	92.8%	103%	107%	106%	88.2%	108%	121%	112%	97.8%	106%	102%	89.2%	97%
CN(C)CCOc1cccc(NC2=C(Cl)C(=O)C(Nc3cccc(OCCN(C)C)c3)=C(Cl)C2=O)c1	-59.5% (active)	-74.6% (active)	-82.9% (active)	55.4%	-70.1% (active)	-91.3% (active)	57.9%	-86.4% (active)	-82.9% (active)	-100% (active)	-30.7% (active)	-74.8% (active)	-75.2% (active)	-76.5% (active)	-50% (active)	66.5%	-86.4% (active)	-97.3% (active)	-74% (active)

From PubChem BioAssay (NCI)
